As usually defined, the AC50 is the concentration at which the activity in the assay is half-maximal.

The structures appear in SMILES notation. Records with an inconclusive call do not appear. Active and inactive are the calls of the source. How the source made its calls: active means hit-call score of the fitted dose curve at least 0.9, where 1 is the maximum; inconclusive means response in the unintended direction; inactive means score below 0.9.

Sequence of Adenosine receptor A1 (Bos taurus) (P28190 whole entry, looked up): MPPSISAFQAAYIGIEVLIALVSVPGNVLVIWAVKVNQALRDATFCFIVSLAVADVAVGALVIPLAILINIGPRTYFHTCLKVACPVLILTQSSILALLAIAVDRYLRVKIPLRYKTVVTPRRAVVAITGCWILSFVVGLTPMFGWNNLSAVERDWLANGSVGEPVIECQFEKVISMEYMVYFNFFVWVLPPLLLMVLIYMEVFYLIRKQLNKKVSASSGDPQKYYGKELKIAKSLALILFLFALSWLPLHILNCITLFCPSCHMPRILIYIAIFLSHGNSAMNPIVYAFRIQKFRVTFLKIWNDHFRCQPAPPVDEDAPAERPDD
Sequence of rat Constitutive Nitric Oxide Synthase (CNOS), Nos1 (gene 24598) (P29476 whole entry, looked up): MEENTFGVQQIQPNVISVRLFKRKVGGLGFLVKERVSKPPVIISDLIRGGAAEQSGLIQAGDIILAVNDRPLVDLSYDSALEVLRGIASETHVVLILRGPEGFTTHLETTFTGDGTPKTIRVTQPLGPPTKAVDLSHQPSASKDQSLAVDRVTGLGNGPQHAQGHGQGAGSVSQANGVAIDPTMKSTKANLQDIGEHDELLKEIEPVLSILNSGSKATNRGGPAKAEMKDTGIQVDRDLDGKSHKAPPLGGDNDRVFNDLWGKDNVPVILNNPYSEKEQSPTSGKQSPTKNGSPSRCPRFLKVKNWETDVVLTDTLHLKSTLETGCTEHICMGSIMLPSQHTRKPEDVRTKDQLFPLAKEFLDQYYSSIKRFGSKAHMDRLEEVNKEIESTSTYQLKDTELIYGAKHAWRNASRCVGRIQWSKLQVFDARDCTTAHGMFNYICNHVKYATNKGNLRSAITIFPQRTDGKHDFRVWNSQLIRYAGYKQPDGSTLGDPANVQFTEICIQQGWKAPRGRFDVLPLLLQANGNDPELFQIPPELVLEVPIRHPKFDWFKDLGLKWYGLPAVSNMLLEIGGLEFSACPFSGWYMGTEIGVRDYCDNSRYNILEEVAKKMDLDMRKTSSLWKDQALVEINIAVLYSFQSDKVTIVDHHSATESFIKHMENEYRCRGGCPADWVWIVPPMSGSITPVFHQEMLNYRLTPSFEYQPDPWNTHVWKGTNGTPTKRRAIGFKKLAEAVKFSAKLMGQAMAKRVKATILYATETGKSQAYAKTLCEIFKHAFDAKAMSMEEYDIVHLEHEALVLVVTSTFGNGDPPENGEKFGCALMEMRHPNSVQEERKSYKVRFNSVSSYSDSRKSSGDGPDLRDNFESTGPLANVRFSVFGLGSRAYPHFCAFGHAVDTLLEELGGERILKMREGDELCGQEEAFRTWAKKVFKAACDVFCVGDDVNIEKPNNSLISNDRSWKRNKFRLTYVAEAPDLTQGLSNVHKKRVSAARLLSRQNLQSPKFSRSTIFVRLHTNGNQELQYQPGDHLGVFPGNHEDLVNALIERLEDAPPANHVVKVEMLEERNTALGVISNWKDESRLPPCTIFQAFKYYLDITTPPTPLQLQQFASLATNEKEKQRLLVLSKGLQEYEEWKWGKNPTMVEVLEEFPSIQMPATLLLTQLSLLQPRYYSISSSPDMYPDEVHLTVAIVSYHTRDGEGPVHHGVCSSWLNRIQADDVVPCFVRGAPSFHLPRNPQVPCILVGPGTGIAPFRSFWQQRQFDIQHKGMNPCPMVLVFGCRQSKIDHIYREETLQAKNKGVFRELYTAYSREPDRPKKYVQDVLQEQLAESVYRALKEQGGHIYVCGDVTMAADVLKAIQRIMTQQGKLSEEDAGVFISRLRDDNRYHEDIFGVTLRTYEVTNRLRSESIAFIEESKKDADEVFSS
Sequence of sheep Cyclooxygenase-2 (Cox2), PTGS2 (gene 443460) (P79208 whole entry, looked up): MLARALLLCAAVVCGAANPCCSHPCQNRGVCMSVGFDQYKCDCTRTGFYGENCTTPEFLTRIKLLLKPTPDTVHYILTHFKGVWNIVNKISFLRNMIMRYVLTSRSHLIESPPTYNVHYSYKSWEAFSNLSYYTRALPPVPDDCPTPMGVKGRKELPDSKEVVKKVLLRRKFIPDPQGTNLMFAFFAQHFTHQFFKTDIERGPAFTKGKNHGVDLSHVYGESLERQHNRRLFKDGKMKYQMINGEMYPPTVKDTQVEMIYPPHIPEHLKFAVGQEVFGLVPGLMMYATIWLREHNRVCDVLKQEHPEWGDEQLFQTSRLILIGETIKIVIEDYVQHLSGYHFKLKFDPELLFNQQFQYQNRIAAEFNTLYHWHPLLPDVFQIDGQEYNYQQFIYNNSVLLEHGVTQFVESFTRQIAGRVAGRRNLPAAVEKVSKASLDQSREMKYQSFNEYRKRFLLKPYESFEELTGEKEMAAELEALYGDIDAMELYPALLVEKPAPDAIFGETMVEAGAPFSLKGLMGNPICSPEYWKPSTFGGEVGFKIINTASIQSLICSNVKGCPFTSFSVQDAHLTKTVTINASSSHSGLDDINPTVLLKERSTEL

The first assay deals with sheep Cyclooxygenase-2 (Cox2), PTGS2 (gene 443460) (UniProt P79208). Description: NVS_ENZ_oCOX2: NovaScreen (NVS) Enzymatic Assay for sheep Cyclooxygenase-2 (Cox2) (AID 2283231). The method in brief:
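Ovine placental enzyme, cell-free; chemical added, 0.66 h, absorbance (colorimetric). Screen 25 uM in duplicate; ≥threshold hits titrated, top 50 uM. Inhibition = signal loss vs DMSO.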
As for `Cc1ccc(C)c(O)c1C`, the AC50 was 3.04 µM (active).
Same read-out and setting: the same measure for `CC(=O)OC/C=C(\C)CCC=C(C)C`: 9.67 µM (active); for `CCOC(=O)C(C)(C)Oc1ccc(Cl)cc1`: 8.26 µM (active).
Take `CC(=O)Oc1ccccc1C(=O)O`: the result was inactive.
For `Nc1ccccc1N`, the AC50 was 14.9 µM (active).
On the same count and under the same terms, the same measure for `C=CCc1ccc(O)c(OC)c1`: 15.7 µM (active).
For `CCCCN(CCCC)CCCC`, the compound was classed as inactive.
For the compound `C=CCOC(=O)c1ccccc1C(=O)OCC=C`, the AC50 is 5.13 µM (active).
With `CC1=C(/C=C/C(C)=C/C=C/C(C)=C/CO)C(C)(C)CCC1`, the AC50 is 15.5 µM (active).

Another assay concerns the target rat Constitutive Nitric Oxide Synthase (CNOS), Nos1 (gene 24598) (UniProt P29476). Description: NVS_ENZ_rCNOS: NovaScreen (NVS) Enzymatic Assay for rat Constitutive Nitric Oxide Synthase (CNOS) (AID 2283236). On the procedure:
NVS_ENZ_rCNOS is a biochemical, single-readout assay that uses extracted gene-proteins from Rat brain membranes in a tissue-based cell-free assay. Measurements were taken 1 hour after chemical dosing in a 96-well plate.NVS_ENZ_rCNOS is one of one assay component(s) measured or calculated from the NVS_ENZ_rCNOS assay. It is designed to make measurements of enzyme activity, a form of enzyme reporter, as detected with scintillation counting signals by Filter-based radiodetection technology.Data from the assay component NVS_ENZ_rCNOS was analyzed into 1 assay endpoint. This assay endpoint, NVS_ENZ_rCNOS, was analyzed in the positive analysis fitting direction relative to DMSO as the negative control and baseline of activity. Using a type of enzyme reporter, loss-of-signal activity can be used to understand changes in the enzymatic activity as they relate to the gene Nos1. Furthermore, this assay endpoint can be referred to as a primary readout, because this assay has produced multiple assay endpoints where this one serves a enzymatic activity function. To generalize the intended target to other relatable targets, this assay endpoint is annotated to the oxidoreductase intended target family, where the subfamily is nitric oxide synthase.
Binding assays used specific radioligands (tritiated, iodinated) with non-radioactive competitive displacement ligands in agonist or antagonist protocols (as indicated) and various reference compounds and inhibitors to titrate specific binding to receptors and transporters. Most enzyme assays (CYPs, kinases, phosphatases, proteases, HDACs) used recombinant protein and specific substrates (fluorescence mostly, some colorimetric and radioactive) and inhibitors, followed by a biochemical separation of substrate and product. All assays for the biochemical HTS were initially run in duplicate at a single concentration (10 uM for CYP450 assays and 25 uM for all others). Assay-chemical combinations meeting a pre-defined threshold (e.g., 30% inhibition and other criteria defined below) were then run in singleton concentration-response format with maximum concentration of 20 uM for CYPs and 50 uM for all others. Each assay was run with positive and negative controls, and concurrent controls on every plate. The follow-up (secondary) screen tested active chemical-pairs in concentration series, as well as a few additional assays not tested in the primary screen, some selected negative inactives, and several cases re-run in the concentration series for confirmatory purposes.
For `CC(C)c1ccc(C(=O)N=C(N)N)cc1S(C)(=O)=O`, the call was inactive.
Same read-out and setting: the entry for `COc1cc(C=O)ccc1O` is “inactive”.
`Cc1cc(=O)[nH]c(=S)[nH]1`: the AC50 is 6.64 µM (active).
For the compound `FC(F)(F)C(F)(F)C(F)(F)C(F)(F)C(F)(F)C(F)(F)CCI`, the call was inactive.
In the case of `Nc1ccc2c(c1)C(=O)c1ccccc1C2=O`, the outcome was inactive.
Same read-out and setting: the entry for `CCOc1ccc2c(c1)C(C)=CC(C)(C)N2` is “inactive”; for `COc1cc(S(=O)(=O)O)c(C)cc1N=Nc1c(O)ccc2cc(S(=O)(=O)O)ccc12` it is “inactive”.
In the case of `COc1ccc(C)cc1N`, the AC50 is 7.8 µM (active).
As for `CCCCC(CC)COC(=O)CC(C(=O)OCC(CC)CCCC)S(=O)(=O)O` (stereo unspecified), the compound was called inactive.

The target in another assay is sheep Cyclooxygenase-1 (Cox1), PTGS1 (gene 443551) (UniProt P05979). Description: NVS_ENZ_oCOX1: NovaScreen (NVS) Enzymatic Assay for sheep Cyclooxygenase-1 (Cox1) (AID 2283239).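 Further: actives reduce cyclooxygenase activity so potencies are for inhibitors.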 The method in brief: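 Native ovine seminal vesicle protein serves as enzyme source in this biochemical assay. Colorimetric signal is recorded 0.66 h after chemical addition, and decreases versus the DMSO control define activity.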
Sequence of sheep Cyclooxygenase-1 (Cox1), PTGS1 (gene 443551) (P05979 whole entry, looked up): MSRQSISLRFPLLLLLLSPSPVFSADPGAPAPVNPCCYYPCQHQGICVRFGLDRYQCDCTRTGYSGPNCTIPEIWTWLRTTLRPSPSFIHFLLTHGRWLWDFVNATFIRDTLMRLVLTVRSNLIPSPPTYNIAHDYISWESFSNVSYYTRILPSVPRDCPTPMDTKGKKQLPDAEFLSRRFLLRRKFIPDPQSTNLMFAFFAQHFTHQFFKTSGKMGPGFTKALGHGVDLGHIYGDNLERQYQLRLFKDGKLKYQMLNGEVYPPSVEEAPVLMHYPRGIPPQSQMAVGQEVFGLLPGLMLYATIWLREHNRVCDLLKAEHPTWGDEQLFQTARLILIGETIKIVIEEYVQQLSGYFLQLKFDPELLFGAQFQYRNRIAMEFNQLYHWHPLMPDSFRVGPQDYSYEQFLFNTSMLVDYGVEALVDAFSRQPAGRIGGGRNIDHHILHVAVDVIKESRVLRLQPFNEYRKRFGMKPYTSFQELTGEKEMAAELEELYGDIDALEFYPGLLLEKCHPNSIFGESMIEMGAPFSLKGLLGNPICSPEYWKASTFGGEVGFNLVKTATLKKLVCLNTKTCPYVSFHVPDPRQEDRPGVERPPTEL
Regarding `CC(=O)OC/C=C(\C)CCC=C(C)C`, the AC50 was 8.78 µM (active).
As for `CCOC(=O)C(C)(C)Oc1ccc(Cl)cc1`, the compound was called inactive.
With `Nc1nc(N)c2nc(CNc3ccc(C(=O)N[C@@H](CCC(=O)O)C(=O)O)cc3)cnc2n1`, the AC50 is 1.66 µM (active).
Turning to `Cc1ccc(Cl)cc1`, the outcome was inactive.
For the compound `O=[N+]([O-])C(CO)(CO)CO`, the compound was called inactive.
The same measure, in the same setting: the entry for `CC(=O)Oc1ccccc1C(=O)O` is “inactive”; for `Nc1ccccc1N` it is “inactive”.
Consider `COc1cc(-c2nc(NC(=O)c3cc4cc(C)cc(C)c4n3CC(=O)O)sc2CCC2CCCCC2)c(OC)cc1Cl`, for which the half-maximal activity concentration (AC50) was 4 µM (active).
`CCCCCCC(=O)OCC`: the compound was called inactive.
As for `CC1=C(/C=C/C(C)=C/C=C/C(C)=C/CO)C(C)(C)CCC1`, the AC50 is 17.9 µM (active).
As for `CC=Cc1ccc(O)c(OC)c1`, the result was inactive.
With `COc1ccc(C)cc1N`, the AC50 is 10.7 µM (active).
Same read-out and setting: the same measure for `CCCCC(CC)COC(=O)CC(C(=O)OCC(CC)CCCC)S(=O)(=O)O` (stereo unspecified): 6.53 µM (active).

Another assay concerns the target Adenosine receptor A1 (Bos taurus) (UniProt P28190). Description: NVS_GPCR_bAdoR_NonSelective: NovaScreen (NVS) G Protein-Coupled Receptor Assay for bovine Adenosine Receptor (AdoR), Non-selective Binding (AID 2283244). Summed up: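 Bovine striatal membranes, radioligand displacement binding, 1 h after dosing, filter-based scintillation counting. Screened in duplicate at 25 uM, then concentration-response up to 50 uM; loss of specific binding relative to DMSO.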
Consider `Oc1ccc2ccccc2c1N=Nc1ccccc1`, for which the concentration at half-maximal activity (AC50) is 25 µM (active).
Regarding `Cc1ccc(N(C)C)cc1`, the compound was called inactive.
Take `Nc1ccccc1N`: the AC50 is 9.16 µM (active).
In the case of `CCc1c(C(=O)NN2CCCCC2)nn(-c2ccc(Cl)cc2Cl)c1-c1ccc(Br)cc1`, the call was inactive.
For the compound `Nc1ccc2c(c1)C(=O)c1ccccc1C2=O`, the AC50 was 25 µM (active).
`COc1cc(S(=O)(=O)O)c(C)cc1N=Nc1c(O)ccc2cc(S(=O)(=O)O)ccc12`: the compound was called inactive.
As to `O=c1c(O)c(-c2ccc(O)c(O)c2)oc2cc(O)cc(O)c12`, the AC50 was 0.89 µM (active).

Tested on in the next assay: not listed separately
The experiment in a line: NVS_GPCR_bNPY_NonSelective: NovaScreen (NVS) G Protein-Coupled Receptor Assay for bovine Neuropeptide Y (NPY) Receptor, Non-selective Binding (AID 2283245). Summed up:
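Bovine hippocampal membranes incubated 1 hour with radioligand and test chemical. Bound ligand measured by filter-based scintillation counting. Single-concentration screen at 25 uM in duplicate, then concentration-response up to 50 uM.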
As for `CCCCCCOCCO`, the compound was called inactive.
As to `COc1ccc(S(=O)(=O)N2C(=O)[C@@](c3ccccc3OC)(N3C[C@H](O)C[C@H]3C(=O)N(C)C)c3cc(Cl)ccc32)c(OC)c1`, the outcome was inactive.
Regarding `CCCCCCCCCCCC(=O)OC`, the call was inactive.

The record behind these values is PubChem BioAssay (EPA / NIEHS).
